Results from PubChem BioAssay (Tox21).
Values without a mark were called inactive. Records with an inconclusive call do not appear. Where a call stands in place of a potency, no number is given. Active and inactive are the calls of the source. Unless noted, the call rests on the fitted dose curve.

Key:
[1] = Nuclear factor erythroid 2-related factor 2/antioxidant responsive element (Nrf2/ARE) small molecule agonists: qHTS cell viability counter screen in human keratinocytes (AID 1919968; active means well fitted curve in the direction sought with a large enough effect in the repeat runs; an effect the other way counts as inactive or inconclusive; further: nearly all actives have a fitted effect of over 55% in size)
Procedure, shortened: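 Parallel cytotoxicity read: KeratinoSens HaCaT cells, compound treatment 23 h, viability by CellTiter-Fluor fluorescence 1 h post-reagent.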

[2] = Nuclear factor erythroid 2-related factor 2/antioxidant responsive element (Nrf2/ARE) small molecule agonists: luciferase reporter gene qHTS assay in human keratinocytes (AID 1919969); further: nearly all actives have a fitted effect of over 35% in size; further: potency means the concentration at half of the fitted maximal effect
[3] = target: Gonadotropin-releasing hormone receptor (Homo sapiens) (UniProt P30968); experiment: Human gonadotropin-releasing hormone receptor (GnRHR) small molecule agonists, calcium flux assay in GnRHR-HEK293 cells (AID 1920063); further: nearly all actives have a fitted effect of over 35% in size
Gonadotropin-releasing hormone receptor (Homo sapiens), sequence (P30968 whole entry, looked up): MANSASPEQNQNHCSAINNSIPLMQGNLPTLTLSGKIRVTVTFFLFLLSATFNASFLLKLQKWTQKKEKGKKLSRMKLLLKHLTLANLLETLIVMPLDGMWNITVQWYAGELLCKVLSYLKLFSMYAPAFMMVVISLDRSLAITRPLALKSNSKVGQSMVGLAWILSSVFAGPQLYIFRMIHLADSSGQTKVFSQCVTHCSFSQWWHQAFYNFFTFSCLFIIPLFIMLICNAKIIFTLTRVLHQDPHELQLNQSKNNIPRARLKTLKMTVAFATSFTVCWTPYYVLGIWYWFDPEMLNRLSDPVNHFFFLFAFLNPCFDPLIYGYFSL
Procedure, shortened: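 Calcium flux, agonist mode, human GnRHR stably integrated in HEK293; dye 1 h at 37 C before compound; Ex/Em=480/540 kinetic read, 3 min; 15 concentrations, triplicate.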

[4] = G protein-coupled receptor (GPCR) small molecule agonists, calcium flux assay: HEK293 wild type cell line counter screen (AID 1920065)
Procedure, shortened: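 Non-specific calcium responders were flagged by adding DMSO-dissolved compounds to dye-loaded cells and reading 480/540 nm fluorescence each second for 3 min; ATP served as positive control.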

[5] = p53 small molecule agonists, cell-based qHTS assay with human liver microsomes (AID 1963577)
Procedure, shortened: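 Fluorescence of the beta-lactamase reporter in p53RE-bla cells, detected with LiveBLAzer substrate (2 h, room temperature, dark), served as the read-out after 16 h compound exposure at 37 C with human liver microsomes and NADPH, each 0.5 mg/mL final.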

[6] = p53 small molecule agonists, cell-based qHTS assay with rat liver microsomes (AID 1963578)
Procedure, shortened: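 Cells carrying a p53 response element–beta-lactamase reporter were plated and rested 5 h, then dosed with compound in DMSO plus rat liver microsomes and NADPH, each at 0.5 mg/mL final. After 16 h at 37 C, LiveBLAzer substrate was added for 2 h.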

[7] = p53 small molecule agonists, cell-based qHTS assay with human liver microsomes: qHTS cell viability counter screen (AID 1963579); further: nearly all actives have a fitted effect of over 45% in size
Procedure, shortened: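 Cytotoxicity counter screen: p53RE-bla, 4,000 cells/well; 5 h settle, 37 C/5% CO2; cpd + HLM 0.5 mg/mL + NADPH 0.5 mg/mL (final); 16 h, 37 C; CellTiter-Glo, 30 min RT, luminescence.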

[8] = p53 small molecule agonists, cell-based qHTS assay with rat liver microsomes: qHTS cell viability counter screen (AID 1963580); further: nearly all actives have a fitted effect of over 45% in size
Procedure, shortened: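 Rat liver microsome (0.5 mg/mL final) and NADPH (0.5 mg/mL final) co-incubation with compounds for 16 h at 37 C on HCT-116 p53RE-bla cells; cytotoxicity taken from intracellular ATP luminescence.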

[9] = p53 small molecule agonists, cell-based qHTS assay: qHTS cell viability counter screen (AID 1963581); further: nearly all actives have a fitted effect of over 45% in size
Procedure, shortened: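 Multiplexed with the reporter read, a CellTiter-Glo step (30 min, room temperature) gauges ATP-based viability of HCT-116 p53RE-bla cells after 16 h compound incubation at 37 C.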

[10] = p53 small molecule agonists, cell-based qHTS assay (AID 1963582; active means well fitted activation curve with a large enough effect in the signal ratio in the repeat runs, not every such curve was filed as active; the % refers to the signal ratio)
Procedure, shortened: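 Beta-lactamase reporter cells (p53RE-bla) treated with compounds for 16 h at 37 C; FRET substrate, 2 h, room temperature; fluorescence intensity.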

[11] = target: 5-hydroxytryptamine receptor 2A (Homo sapiens) (UniProt P28223); experiment: 5-hydroxytryptamine receptor 2A (HTR2A) small molecule antagonists, cell-based qHTS assay (AID 1963586); further: nearly all actives have a fitted effect of over 45% in size
5-hydroxytryptamine receptor 2A (Homo sapiens), sequence (P28223 whole entry, looked up): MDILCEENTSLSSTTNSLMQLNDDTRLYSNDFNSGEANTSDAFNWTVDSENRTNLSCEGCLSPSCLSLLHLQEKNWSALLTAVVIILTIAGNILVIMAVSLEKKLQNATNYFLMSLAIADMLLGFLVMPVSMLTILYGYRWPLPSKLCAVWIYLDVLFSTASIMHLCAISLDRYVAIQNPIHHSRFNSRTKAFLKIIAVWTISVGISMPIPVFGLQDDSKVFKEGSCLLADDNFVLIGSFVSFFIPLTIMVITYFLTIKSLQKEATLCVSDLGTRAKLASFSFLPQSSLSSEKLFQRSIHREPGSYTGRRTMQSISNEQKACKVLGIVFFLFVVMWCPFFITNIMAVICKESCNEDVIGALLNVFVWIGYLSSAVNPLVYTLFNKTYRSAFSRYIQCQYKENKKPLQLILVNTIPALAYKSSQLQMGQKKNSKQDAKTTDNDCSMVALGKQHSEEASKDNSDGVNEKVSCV
Procedure, shortened: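 CHO cells stably expressing human HTR2A were plated for 18 h at 37 C, then loaded with calcium dye for 1 h. Compounds were preincubated 5 min at room temperature before DOI (4 nM solution) was added. Kinetic fluorescence was read for 3 min.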

[12] = target: Muscarinic acetylcholine receptor M1 (Homo sapiens) (UniProt P11229); experiment: Cholinergic receptor muscarinic 1 (CHRM1) small molecule antagonists, cell-based qHTS assay (AID 1963588); further: nearly all actives have a fitted effect of over 40% in size
Muscarinic acetylcholine receptor M1 (Homo sapiens), sequence (P11229 whole entry, looked up): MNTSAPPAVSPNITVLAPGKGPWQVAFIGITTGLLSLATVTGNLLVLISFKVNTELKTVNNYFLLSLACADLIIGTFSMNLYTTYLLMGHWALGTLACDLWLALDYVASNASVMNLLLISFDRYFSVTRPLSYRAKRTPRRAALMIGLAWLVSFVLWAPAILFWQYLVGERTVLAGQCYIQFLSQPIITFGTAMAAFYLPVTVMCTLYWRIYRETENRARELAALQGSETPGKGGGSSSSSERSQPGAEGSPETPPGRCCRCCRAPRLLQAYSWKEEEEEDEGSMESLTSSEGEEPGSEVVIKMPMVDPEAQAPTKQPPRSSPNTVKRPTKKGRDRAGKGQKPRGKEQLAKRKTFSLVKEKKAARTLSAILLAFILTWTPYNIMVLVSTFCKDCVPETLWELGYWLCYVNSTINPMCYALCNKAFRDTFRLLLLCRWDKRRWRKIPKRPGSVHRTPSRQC
Procedure, shortened: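 Compounds were tested at 15 concentrations in three independent runs. Dye-loaded CHRM1-CHO cells were exposed 5 min at room temperature before stimulation by acetylcholine added at 50nM. Intracellular calcium was read kinetically on FDSS for 3 min.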

[13] = target: Muscarinic acetylcholine receptor M1 (Homo sapiens) (UniProt P11229); experiment: Cholinergic receptor muscarinic 1 (CHRM1) small molecule agonists, cell-based qHTS assay (AID 1963589); further: nearly all actives have a fitted effect of over 35% in size
Procedure, shortened: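 qHTS, 15-point titration, 3 independent runs: compounds pin-transferred onto dye-loaded CHRM1-CHO cells (human M1), calcium fluorescence followed every second to detect agonism.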

[14] = cAMP Responsive Elements (CRE) small molecule antagonists, cell-based qHTS assay (AID 1963591; active means well fitted inhibition curve with a large enough effect in the signal ratio in the repeat runs, not every such curve was filed as active; the % refers to the signal ratio)
Procedure, shortened: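 Fluorescence intensity from cleaved LiveBLAzer B/G substrate (2 h, room temperature) quantified CRE-bla activity in HEK 293T cells exposed 3 h to compound with 0.25 uM final NKH477.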

[15] = target: Beta-2 adrenergic receptor (Homo sapiens) (UniProt P07550); experiment: Adrenergic beta2 receptor (ADRB2) small molecule antagonists, cell-based qHTS assay (AID 1963592); further: nearly all actives have a fitted effect of over 50% in size; further: potency means the concentration at half of the fitted maximal effect
Beta-2 adrenergic receptor (Homo sapiens), sequence (P07550 whole entry, looked up): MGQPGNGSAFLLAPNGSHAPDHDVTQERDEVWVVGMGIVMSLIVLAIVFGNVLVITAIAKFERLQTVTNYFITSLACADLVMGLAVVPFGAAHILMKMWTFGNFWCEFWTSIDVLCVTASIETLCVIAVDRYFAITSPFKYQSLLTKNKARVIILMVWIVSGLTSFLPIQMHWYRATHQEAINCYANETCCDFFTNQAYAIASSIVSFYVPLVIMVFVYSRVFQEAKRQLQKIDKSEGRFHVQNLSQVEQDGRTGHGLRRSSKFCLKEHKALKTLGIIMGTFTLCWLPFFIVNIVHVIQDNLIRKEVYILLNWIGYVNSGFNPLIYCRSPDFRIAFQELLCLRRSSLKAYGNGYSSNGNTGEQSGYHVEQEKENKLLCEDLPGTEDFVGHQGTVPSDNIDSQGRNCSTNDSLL
Procedure, shortened: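 Assay format: CHO-ADRB2 cells, 18-20hr seeding at 37C/5% CO2, then compound plus 1nM isoproterenol agonist mix for 0.5hr RT. Homogeneous time-resolved fluorescence cAMP detection after 1hr, expressed as 665/615 nm ratio.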

[16] = target: D(2) dopamine receptor (Homo sapiens) (UniProt P14416); experiment: Dopamine D2 receptor (DRD2) small molecule agonists, cell-based qHTS assay (AID 1963594); further: nearly all actives have a fitted effect of over 35% in size
D(2) dopamine receptor (Homo sapiens), sequence (P14416 whole entry, looked up): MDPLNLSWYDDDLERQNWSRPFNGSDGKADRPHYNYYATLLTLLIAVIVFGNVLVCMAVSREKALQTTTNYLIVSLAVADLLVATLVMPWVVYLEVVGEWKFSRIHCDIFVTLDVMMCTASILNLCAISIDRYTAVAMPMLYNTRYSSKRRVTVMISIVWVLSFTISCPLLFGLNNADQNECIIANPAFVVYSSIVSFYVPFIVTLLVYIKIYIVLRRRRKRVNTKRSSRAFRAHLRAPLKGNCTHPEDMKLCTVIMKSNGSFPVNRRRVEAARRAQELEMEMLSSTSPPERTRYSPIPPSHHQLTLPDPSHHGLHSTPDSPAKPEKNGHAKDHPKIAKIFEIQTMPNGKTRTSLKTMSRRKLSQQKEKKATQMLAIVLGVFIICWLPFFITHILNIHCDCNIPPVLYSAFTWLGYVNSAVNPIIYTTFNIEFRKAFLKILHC
Procedure, shortened: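 cAMP accumulation in DRD2-HEK293 cells measured by HTRF after 1 h detection; compounds added 10 min before NKH477 (200nM […]) forskolin-analogue stimulation, 30 min at room temperature, with Ro20-1724 present at 0.1 mM final.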

[17] = target: D(2) dopamine receptor (Homo sapiens) (UniProt P14416); experiment: Dopamine D2 receptor (DRD2) small molecule antagonists, cell-based qHTS assay (AID 1963595; active means well fitted inhibition curve with a large enough effect in the signal ratio in the repeat runs, with a control signal flat; the % refers to the signal ratio; further: potency means the concentration at half of the fitted maximal effect)
Procedure, shortened: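 Cells were plated and grown for 24 h at 37 °C. Ro20-1724 (0.1 mM final) went in first, then compound for 10 min. NKH477 (200 nM) with quinpirole (12 nM) followed for 30 min at RT, then HTRF detection reagents for 1 h.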

[18] = cAMP Responsive Elements (CRE) small molecule agonists, cell-based qHTS assay (AID 1963590)
Procedure, shortened: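 Quantitative HTS for CRE agonists: HEK 293T CRE-bla cells, overnight plating, 3 h compound incubation at 37 C/5% CO2, then 2 h room-temperature LiveBLAzer B/G FRET substrate loading.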

[19] = target: 5-hydroxytryptamine receptor 2A (Homo sapiens) (UniProt P28223); experiment: 5-hydroxytryptamine receptor 2A (HTR2A) small molecule agonists, cell-based qHTS assay (AID 1963587); further: nearly all actives have a fitted effect of over 30% in size
Procedure, shortened: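 Kinetic calcium-flux fluorescence (2 min, 1 sec intervals) after compound addition in agonist mode. HTR2A-CHO cells were cultured 18 h, then dye-loaded 1 h at 37 C.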

[20] = target: KiSS-1 receptor (Homo sapiens) (UniProt Q969F8); experiment: Human kisspeptin (KISS1R) small molecule agonists, calcium flux assay in KISS1R-HEK293 cells (AID 1920064; active means well fitted curve in the direction sought with a large enough effect in the repeat runs; an effect the other way counts as inactive or inconclusive)
KiSS-1 receptor (Homo sapiens), sequence (Q969F8 whole entry, looked up): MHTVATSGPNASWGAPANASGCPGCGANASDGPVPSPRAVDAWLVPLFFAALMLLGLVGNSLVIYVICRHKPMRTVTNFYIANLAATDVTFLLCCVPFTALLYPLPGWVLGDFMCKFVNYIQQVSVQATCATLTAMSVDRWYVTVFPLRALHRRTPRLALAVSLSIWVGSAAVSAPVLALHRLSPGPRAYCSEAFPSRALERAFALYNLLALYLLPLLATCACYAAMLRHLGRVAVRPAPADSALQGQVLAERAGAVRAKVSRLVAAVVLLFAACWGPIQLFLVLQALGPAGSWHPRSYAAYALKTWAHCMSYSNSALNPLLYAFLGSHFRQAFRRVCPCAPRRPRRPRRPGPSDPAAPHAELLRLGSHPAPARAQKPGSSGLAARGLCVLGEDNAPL
Procedure, shortened: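 Triplicate 15-concentration series were applied to dye-loaded human KISS1R HEK293 cells, and agonist-evoked calcium fluorescence was captured for 3 min.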

Structure (SMILES) | Potency [1] | Potency [2] | Potency [3] | outcome [4] | Potency [5] | Potency [6] | Potency [7] | Potency [8] | Potency [9] | Potency [10] | Potency [11] | Potency [12] | Potency [13] | Potency [14] | Potency [15] | Potency [16] | Potency [17] | Potency [18] | Potency [19] | outcome [20]
CC(=O)c1c(C)cc(C(C)(C)C)cc1C | inactive | inactive | inactive | inactive | inactive | inactive | inactive | inactive | inactive | inactive | inactive | inactive | inactive | inactive | inactive | inactive | inactive |  |  | 
CCC=CC#N | inactive | inactive | inactive | inactive | inactive | inactive | inactive | inactive | inactive | inactive | inactive | inactive | inactive |  | inactive | inactive | inactive | inactive |  | 
CC12CCC(CC1=O)C2(C)C (stereo not drawn) | inactive | inactive | inactive | inactive | inactive | inactive | inactive | inactive | inactive | inactive |  |  |  | inactive | inactive | inactive | inactive | inactive |  | 
CCOC(=O)[C@H](CCc1ccccc1)N[C@@H](C)C(=O)N1Cc2cc(OC)c(OC)cc2C[C@H]1C(=O)O | inactive | inactive | inactive | inactive | inactive | inactive | inactive | inactive | inactive | inactive | inactive | inactive |  |  | inactive | inactive | inactive |  | inactive | 
ONc1ccccc1 | inactive | 60.5 µM (active) | inactive | inactive | inactive | inactive | inactive | inactive | inactive | inactive | inactive | inactive | inactive | inactive | inactive | inactive | inactive | inactive |  | 
CCCCCC(=O)OCC | inactive | inactive | inactive |  | inactive |  | inactive | inactive | inactive |  | inactive | inactive |  | inactive | inactive | inactive | inactive | inactive | inactive | inactive
FC(F)OC(Cl)C(F)(F)F (stereo not drawn) | inactive | inactive | inactive | inactive | inactive | inactive | inactive | inactive | inactive | inactive |  | inactive | inactive | inactive | inactive | inactive | inactive | inactive | inactive | 
OCCC(O)CO (stereo not drawn) | inactive | inactive | inactive | inactive | inactive | inactive | inactive | inactive | inactive | inactive | inactive | inactive | inactive | inactive | inactive |  | inactive | inactive | inactive | 
C=CCSCC1Nc2cc(Cl)c(S(N)(=O)=O)cc2S(=O)(=O)N1 (stereo not drawn) | inactive | inactive | inactive | inactive | inactive | inactive | inactive | inactive | inactive | inactive |  | inactive | inactive | inactive | inactive | inactive | inactive | inactive | inactive | 
CCN(CC)CCNC(=O)c1cc(Br)c(N)cc1OC | inactive | inactive | inactive |  | inactive |  | inactive | inactive | inactive | inactive |  | inactive |  | inactive | inactive |  | 0.376 µM (active) | inactive | inactive | inactive
COc1ccccc1OCC(O)CN1CCN(CC(=O)Nc2c(C)cccc2C)CC1 (stereo not drawn) | inactive | inactive | inactive | inactive | inactive | inactive | inactive | inactive | inactive | inactive | inactive |  | inactive |  | 11.9 µM (active) | inactive | inactive | inactive |  | 
CCCCC(CC)CN (stereo not drawn) | inactive | inactive | inactive |  |  | inactive | inactive | inactive | inactive | inactive | inactive |  | inactive | inactive | inactive | inactive | inactive | inactive | inactive | inactive
CC(=O)c1cccnc1 | inactive | inactive | inactive | inactive | inactive | inactive | inactive | inactive | inactive | inactive | inactive | inactive | inactive | inactive | inactive | inactive | inactive | inactive | inactive | 
CCCCCCCCCC(=O)OCC | inactive | inactive | inactive |  |  | inactive | inactive | inactive | inactive | inactive | inactive | inactive | inactive | inactive | inactive | inactive | inactive | inactive | inactive | inactive
